Consider 6 compounds from PubChem BioAssay (NCI).

Test systems include DU-145 prostate; K-562 leukemia; MALME-3M melanoma; MDA-MB-231 breast; RXF 393 renal; SF-268 CNS; SF-295 CNS; SF-539 CNS; UACC-257 melanoma; M14 melanoma; HCT-15 colon; HT29 colon; SNB-75 CNS; SNB-19 CNS; U251 CNS; SK-MEL-5 melanoma; UACC-62 melanoma; LOX IMVI melanoma; SK-MEL-28 melanoma.
What all share (assay): NCI-60 one-dose screen, 48 h (100 = growth as untreated, 0 = no growth, -100 = all killed)
What all share (settings): 10 µM unless noted

“And” between values parts separate entries of the source, which are not always exact repeats. Identical values can stand only once. The panel holds about 83,000 compounds, 20% with a hit somewhere; the sample as a whole holds those more often.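 Growth was measured after 48 h exposure to one concentration of compound in 96-well plates. Values under 10 count as active.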 The source made the active and inactive calls. Where a SMILES comes first, the peptide text is derived from it. The star is where a group is joined. Trt = c1ccc(C(c2ccccc2)(c2ccccc2)*)cc1; Cbz = O=C(OCc1ccccc1)*

For the compound `COC(=O)C(CSC(c1ccccc1)(c1ccccc1)c1ccccc1)NC(=O)C(CC(N)=O)NC(=O)OCc1ccccc1` (stereo not drawn) (Cbz-Asn-Cys(Trt)-OMe; configuration not given here), the growth in the assay with DU-145 prostate is 13.4% (inactive); in the assay on K-562 leukemia, 25.4% (inactive); with MALME-3M melanoma it was 27.1% (inactive); in the assay with MDA-MB-231 breast, 12.5% (inactive); with RXF 393 renal, 34.1% (inactive); in the assay on SF-268 CNS, 18% (inactive). Also, the growth in the assay on SF-295 CNS was 20.1% (inactive); with SF-539 CNS it was -22% (active); in the assay with UACC-257 melanoma, 59.1% (inactive); with M14 melanoma it was -57.4% (active); in the assay with HCT-15 colon it was 13.7% (inactive); in the assay on HT29 colon, 33.7% (inactive). Also, the growth is 20.3% (inactive) in the assay with SNB-75 CNS; 56.2% (inactive) in the assay with SNB-19 CNS; 50.2% (inactive) with U251 CNS; 14.1% (inactive) with SK-MEL-5 melanoma; -11.7% (active) with UACC-62 melanoma; -12% (active) in the assay on LOX IMVI melanoma. Further, the growth in the assay with SK-MEL-28 melanoma was 24.4% (inactive).

For `CCC(CC)COC(=O)c1ccc(O)c(O)c1`, the growth is 73.4% (inactive) with DU-145 prostate; 102% (inactive) with K-562 leukemia; 54.8% (inactive) in the assay on MALME-3M melanoma; 48.9% (inactive) in the assay with MDA-MB-231 breast; 65.7% (inactive) in the assay on RXF 393 renal; 57.8% (inactive) in the assay with SF-268 CNS. Moreover, the growth was 90.1% (inactive) in the assay with SF-295 CNS; 34% (inactive) in the assay on SF-539 CNS; 86.4% (inactive) with UACC-257 melanoma; 86.1% (inactive) in the assay with M14 melanoma; 49.2% (inactive) in the assay with HCT-15 colon; 96.8% (inactive) in the assay on HT29 colon. Moreover, the growth in the assay with SNB-75 CNS is 75% (inactive); in the assay on SNB-19 CNS, 74.6% (inactive); in the assay on U251 CNS, 50.9% (inactive); with SK-MEL-5 melanoma, 83.3% (inactive); in the assay with UACC-62 melanoma, 76.8% (inactive); in the assay with SK-MEL-28 melanoma it was 95.1% (inactive).

In the case of `Nc1nc(N)c2nc(CNc3ccc(C(=O)NC(CCC(=O)O)C(=O)O)cc3)cnc2n1` (stereo not drawn), the growth with DU-145 prostate is 28.2% (inactive) and 21.8% (inactive); with K-562 leukemia, 18.7% (inactive) and 32% (inactive); with MALME-3M melanoma, 47.8% (inactive) and 48.3% (inactive); in the assay with MDA-MB-231 breast, 78.1% (inactive) and 60.1% (inactive); in the assay with RXF 393 renal it was 48% (inactive) and 76.4% (inactive); with SF-268 CNS, 26.6% (inactive) and 27.3% (inactive). In addition, the growth in the assay with SF-295 CNS was 26% (inactive) and 12.9% (inactive); in the assay with SF-539 CNS, 21.3% (inactive) and 18.4% (inactive); with UACC-257 melanoma, 57.8% (inactive) and 52.2% (inactive); in the assay on M14 melanoma it was 10.8% (inactive) and 9.2% (active); in the assay on HCT-15 colon, 27% (inactive) and 26% (inactive); in the assay on HT29 colon, 32.5% (inactive) and 18.5% (inactive). Further, the growth with SNB-75 CNS is 64.3% (inactive) and 41.4% (inactive); in the assay with SNB-19 CNS it was 51% (inactive) and 44.4% (inactive); in the assay on U251 CNS it was 37.9% (inactive) and 26.9% (inactive); with SK-MEL-5 melanoma it was 24.6% (inactive) and 23.9% (inactive); with UACC-62 melanoma it was 25.3% (inactive) and 24.3% (inactive); with LOX IMVI melanoma, 12% (inactive) and 13.1% (inactive). In addition, the growth in the assay with SK-MEL-28 melanoma was 67% (inactive) and 96.9% (inactive).

For the compound `O=C(O)C1C2CC3C(OC(=O)C31)C2Br` (stereo not drawn), the growth in the assay with DU-145 prostate is 122% (inactive) and 107% (inactive); with K-562 leukemia it was 113% (inactive) and 110% (inactive); with MALME-3M melanoma, 101% (inactive) and 93.5% (inactive); with MDA-MB-231 breast, 103% (inactive) and 115% (inactive); in the assay with RXF 393 renal it was 98.2% (inactive) and 93.5% (inactive); with SF-268 CNS, 109% (inactive) and 106% (inactive). In addition, the growth in the assay with SF-295 CNS was 96.9% (inactive) and 101% (inactive); in the assay with SF-539 CNS, 99.5% (inactive); in the assay on UACC-257 melanoma, 82.7% (inactive) and 95% (inactive); in the assay on M14 melanoma, 96.7% (inactive) and 98.3% (inactive); in the assay with HCT-15 colon, 97.3% (inactive) and 101% (inactive); in the assay with HT29 colon, 84.9% (inactive) and 105% (inactive). Moreover, the growth in the assay with SNB-75 CNS is 106% (inactive) and 80.7% (inactive); with SNB-19 CNS, 97.3% (inactive) and 107% (inactive); in the assay with U251 CNS it was 92.3% (inactive) and 91.1% (inactive); in the assay with SK-MEL-5 melanoma it was 103% (inactive) and 93.2% (inactive); with UACC-62 melanoma it was 93.5% (inactive) and 107% (inactive); in the assay with LOX IMVI melanoma it was 101% (inactive) and 95.2% (inactive). The growth in the assay on SK-MEL-28 melanoma is 100% (inactive) and 103% (inactive).

As to `O=C1N[C@H]2[C@H](CS[C@H]2CCCCC(=O)N(CCP(c2ccccc2)c2ccccc2)CCP(c2ccccc2)c2ccccc2)N1`, the growth was 95.6% (inactive) with DU-145 prostate; 69.3% (inactive) in the assay on K-562 leukemia; 91.7% (inactive) in the assay on MALME-3M melanoma; 80.9% (inactive) with MDA-MB-231 breast; 96.5% (inactive) in the assay on RXF 393 renal; 88.8% (inactive) in the assay with SF-268 CNS. In addition, the growth with SF-295 CNS was 83.6% (inactive); in the assay with SF-539 CNS, 99.5% (inactive); with UACC-257 melanoma it was 79.6% (inactive); with M14 melanoma, 97.3% (inactive); in the assay with HCT-15 colon, 78.6% (inactive); with HT29 colon, 59.3% (inactive). In addition, the growth in the assay with SNB-75 CNS is 104% (inactive); with SNB-19 CNS it was 75.7% (inactive); in the assay on U251 CNS, 50.8% (inactive); in the assay with SK-MEL-5 melanoma, 87.8% (inactive); with UACC-62 melanoma it was 88.3% (inactive); with LOX IMVI melanoma, 76% (inactive). Also, the growth in the assay with SK-MEL-28 melanoma was 99.7% (inactive).

Turning to `Cc1cc2nc(CS)[nH]c2cc1C`, the growth in the assay with DU-145 prostate was 93.9% (inactive); in the assay on K-562 leukemia, 76.8% (inactive); in the assay with MALME-3M melanoma, 95.7% (inactive); in the assay on MDA-MB-231 breast, 99% (inactive); in the assay on RXF 393 renal, 76.9% (inactive); in the assay with SF-268 CNS it was 103% (inactive). Moreover, the growth in the assay with SF-295 CNS was 102% (inactive); in the assay on SF-539 CNS, 94.6% (inactive); with UACC-257 melanoma it was 101% (inactive); in the assay on M14 melanoma, 89.9% (inactive); with HCT-15 colon, 101% (inactive); with HT29 colon, 89.9% (inactive). In addition, the growth was 75.5% (inactive) with SNB-75 CNS; 93.3% (inactive) in the assay on SNB-19 CNS; 85.1% (inactive) in the assay on U251 CNS; 87.7% (inactive) in the assay with SK-MEL-5 melanoma; 84.4% (inactive) in the assay with UACC-62 melanoma; 88% (inactive) with LOX IMVI melanoma. The growth in the assay on SK-MEL-28 melanoma is 89.5% (inactive).
